Experiment [1] concerns the target Estrogen receptor (Homo sapiens) (UniProt P03372). Kind of experiment: qHTS assay to identify small molecule antagonists of the estrogen receptor alpha (ER-alpha) signaling pathway (AID 743069; active means well fitted curve in the direction sought with a large enough effect in the signal ratio in the repeat runs, not every such curve was filed as active; the % refers to the signal ratio). The method, boiled down: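 Reporter cells (ER-alpha-bla, HEK293 background) are conditioned overnight in stripped-serum medium (2% charcoal-stripped FBS). Compound and 17beta-estradiol exposure runs 18 hr at 37C, 5% CO2.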
(qHTS replaces the single test concentration by a dilution series.)

A short description of experiment [2]: qHTS assay to identify small molecule antagonists of the estrogen receptor alpha (ER-alpha) signaling pathway - cell viability counter screen (AID 743074; calls by dose curve;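 further: HEK293 cells carrying ER-alpha-UAS-bla reporter stimulated with 17beta-estradiol; nearly all actives have a fitted effect of over 45% in size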).
The target of experiment [3] is Estrogen receptor (Homo sapiens) (UniProt P03372). Kind of experiment: qHTS assay to identify small molecule agonists of the estrogen receptor alpha (ER-alpha) signaling pathway (AID 743075; calls by dose curve;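 further: HEK293 GripTite cells with ER-alpha and UAS-driven beta-lactamase reporter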).
Estrogen receptor (Homo sapiens), sequence (P03372 whole entry, looked up): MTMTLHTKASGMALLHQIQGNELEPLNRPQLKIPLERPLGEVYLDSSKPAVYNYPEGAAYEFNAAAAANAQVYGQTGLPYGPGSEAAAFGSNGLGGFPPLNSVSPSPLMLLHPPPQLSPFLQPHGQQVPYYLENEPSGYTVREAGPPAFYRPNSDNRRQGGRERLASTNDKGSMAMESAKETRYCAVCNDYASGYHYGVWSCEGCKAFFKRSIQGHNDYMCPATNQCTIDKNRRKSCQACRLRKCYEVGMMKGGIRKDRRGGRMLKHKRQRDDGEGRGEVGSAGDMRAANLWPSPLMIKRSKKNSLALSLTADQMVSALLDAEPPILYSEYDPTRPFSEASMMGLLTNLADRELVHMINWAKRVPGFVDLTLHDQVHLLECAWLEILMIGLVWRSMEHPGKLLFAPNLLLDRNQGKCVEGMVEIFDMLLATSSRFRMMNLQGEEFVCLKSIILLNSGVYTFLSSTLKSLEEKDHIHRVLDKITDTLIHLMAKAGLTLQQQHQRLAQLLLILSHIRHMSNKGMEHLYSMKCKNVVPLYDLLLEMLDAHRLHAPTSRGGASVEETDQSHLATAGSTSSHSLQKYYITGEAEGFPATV
A short description of experiment [4]: qHTS assay to identify small molecule antagonists of the estrogen receptor alpha (ER-alpha) signaling pathway using the BG1 cell line (AID 743080; calls by dose curve;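 further: BG1 cells stimulated with 17beta-estradiol alongside compound; series mostly up to about 70 µM; nearly all actives have a fitted effect of over 25% in size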). The method, boiled down:
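Luminescence from a 4×ERE-luciferase reporter in BG1-Luc-4E2 cells served as read-out. Cells, pre-cultured 5 days in stripped-serum phenol-red-free medium, were exposed to compound with 17beta-estradiol co-stimulation for 21.5 h at 37 C.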

Experiment [5] is described as follows: qHTS assay to identify small molecule antagonists of the estrogen receptor alpha (ER-alpha) signaling pathway using the BG1 cell line - cell viability counter screen (AID 743081).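 Further: compound given together with 17beta-estradiol as the ER stimulus; series mostly up to about 70 µM; nearly all actives have a fitted effect of over 45% in size.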
The target in another experiment is Aromatase (Homo sapiens) (UniProt P11511). Kind of experiment: qHTS assay to identify aromatase inhibitors (AID 743083). Further: series mostly up to about 70 µM; nearly all actives have a fitted effect of over 55% in size.
Aromatase (Homo sapiens), sequence (P11511 whole entry, looked up): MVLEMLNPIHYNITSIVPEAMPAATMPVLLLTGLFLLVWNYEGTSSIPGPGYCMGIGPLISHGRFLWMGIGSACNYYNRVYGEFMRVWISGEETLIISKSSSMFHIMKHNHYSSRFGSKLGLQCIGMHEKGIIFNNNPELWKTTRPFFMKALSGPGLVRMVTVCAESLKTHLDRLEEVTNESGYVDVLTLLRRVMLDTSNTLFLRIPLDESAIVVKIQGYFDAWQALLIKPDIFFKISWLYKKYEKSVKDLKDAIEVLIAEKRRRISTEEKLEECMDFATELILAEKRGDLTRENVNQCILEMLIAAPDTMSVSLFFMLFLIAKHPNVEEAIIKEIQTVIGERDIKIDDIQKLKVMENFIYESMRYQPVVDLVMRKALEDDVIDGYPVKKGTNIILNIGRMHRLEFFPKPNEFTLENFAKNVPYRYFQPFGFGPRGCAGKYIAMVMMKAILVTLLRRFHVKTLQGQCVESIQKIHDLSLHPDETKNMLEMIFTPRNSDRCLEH
A short description of experiment [6]: qHTS assay to identify aromatase inhibitors - cell viability counter screen (AID 743084).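 Further: cells stimulated with testosterone during compound exposure; nearly all actives have a fitted effect of over 55% in size.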
Experiment [7] concerns the target Aryl hydrocarbon receptor (Homo sapiens) (UniProt P35869). In words: qHTS assay to identify small molecule that activate the aryl hydrocarbon receptor (AhR) signaling pathway (AID 743085). Further: nearly all actives have a fitted effect of over 15% in size. Further: potency means the concentration at half of the fitted maximal effect.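 On activation: HG2L7.5c1 human HepG2 liver cells with stably integrated DRE-driven firefly reporter; series mostly up to about 70 µM.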 Summed up:
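A multiplexed format paired cell viability (CellTiter-Fluor fluorescence) with AhR-dependent luciferase output (ONE-Glo luminescence) in the same wells of HepG2 DRE-luc cells after 24 h compound exposure at 37C.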

Experiment [8] in a line: qHTS assay to identify small molecule that activate the aryl hydrocarbon receptor (AhR) signaling pathway - cell viability counter screen (AID 743086).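 Further: HepG2 liver cells carrying the AhR DRE luciferase reporter; series mostly up to about 70 µM; nearly all actives have a fitted effect of over 45% in size.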 Summed up:
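HepG2-AhR-luc (HG2L7.5c1) cells, 4000/well, treated 24 h at 37 C with compound; viability measured as CellTiter-Fluor fluorescence after 30 min in the same wells as the luciferase read.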

Experiment [9] addresses Peroxisome proliferator-activated receptor gamma (Homo sapiens) (UniProt P37231). Kind of experiment: qHTS assay to identify small molecule agonists of the peroxisome proliferator-activated receptor gamma (PPARg) signaling pathway (AID 743094; active means well fitted activation curve with a large enough effect in the signal ratio in the repeat runs, not every such curve was filed as active; the % refers to the signal ratio). The method, boiled down: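 Quantitative HTS agonist mode: stable HEK293H line with UAS-beta-lactamase reporter under PPARg control, 17 h compound exposure at 37C, fluorescence after 1 h FRET substrate loading at room temperature.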

Experiment [10] shares this target. Kind of experiment: qHTS assay to identify small molecule antagonists of the peroxisome proliferator-activated receptor gamma (PPARg) signaling pathway (AID 743191; calls by dose curve; further: series mostly up to about 63 µM; nearly all actives have a fitted effect of over 30% in size). The method, boiled down:
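GeneBLAzer PPARg UAS-bla HEK293H cells, 5 h post-plating, exposed to compounds 17 h at 37C. LiveBLAzer B/G FRET substrate added for 1 h at room temperature; beta-lactamase reporter read by fluorescence intensity.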

A short description of experiment [11]: qHTS assay to identify small molecule antagonists of the peroxisome proliferator-activated receptor gamma (PPARg) signaling pathway - cell viability counter screen (AID 743194). Further: nearly all actives have a fitted effect of over 55% in size. The method, boiled down: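 Cytotoxicity counter screen in PPARg-bla HEK293H cells, same wells as reporter assay. Compounds plus 50 nM rosiglitazone (final) for 17 h at 37 C, then viability read by CellTiter-Glo luminescence.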

Experiment [12] can be described thus: qHTS assay for small molecule agonists of the antioxidant response element (ARE) signaling pathway (AID 743202; active means well fitted activation curve with a large enough effect in the signal ratio in the repeat runs, not every such curve was filed as active; the % refers to the signal ratio; further: potency means the concentration at half of the fitted maximal effect). The method, boiled down:
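Agonist mode reporter screen: HepG2 cells with ARE-controlled beta-lactamase are incubated with test compounds for 16 h at 37 C, and beta-lactamase activity is measured as fluorescence of cleaved B/G FRET substrate.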

Experiment [13] is described as follows: qHTS assay for small molecule agonists of the antioxidant response element (ARE) signaling pathway - cell viability counter screen (AID 743203; calls by dose curve; further: nearly all actives have a fitted effect of over 55% in size). Summed up:
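Seeded at 2,000 cells/well, ARE-bla HepG2 cells were incubated 5 hrs before compound addition. After 16 hrs of treatment at 37C with 5% CO2, CellTiter-Glo reagent was added and luminescence read 30 min later.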

A short description of experiment [14]: qHTS assay for small molecule activators of the heat shock response signaling pathway - cell viability counter screen (AID 743209). Further: nearly all actives have a fitted effect of over 50% in size. Summed up: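 First, HSE-bla HeLa cells were seeded at 1500 cells/well and kept overnight at 37 C. Next, compounds were pinned in and incubated 5 h. After the FRET substrate step, CellTiter-Glo was added and luminescence read 30 min later.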

Experiment [15] in a line: qHTS assay for small molecule activators of the heat shock response signaling pathway (AID 743210; active means well fitted activation curve with a large enough effect in the signal ratio in the repeat runs, with a control signal flat, not every such curve was filed as active; the % refers to the signal ratio;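 further: HeLa cells with beta-lactamase reporter driven by heat shock elements; series mostly up to about 63 µM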). Summed up: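 Quantitative high-throughput format using an engineered HeLa line in which heat shock response elements drive beta-lactamase; after 5 h with compound, cells received a B/G FRET substrate and fluorescence was read.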
In experiment [16] the target is Estrogen receptor (Homo sapiens) (UniProt P03372). Kind of experiment: qHTS assay to identify small molecule agonists of the estrogen receptor alpha (ER-alpha) signaling pathway using the BG1 cell line (AID 743079). Further: nearly all actives have a fitted effect of over 20% in size. Further: potency means the concentration at half of the fitted maximal effect.
The subject of experiment [17] is thyroid hormone receptor (rat, GH3 cells). In words: qHTS assay to identify small molecule agonists of the thyroid receptor (TR) signaling pathway (AID 743066; calls by dose curve).

Molecules are shown by their SMILES. Results filed as inconclusive are left out. The source made the active and inactive calls. Unless noted, the call rests on the fitted dose curve; in most records, active means well fitted curve in the direction sought with a large enough effect in the repeat runs; inconclusive means weak or mixed curves; inactive means no such curve, though single readings can be large; an effect the other way counts as inactive or inconclusive.

Aryl hydrocarbon receptor (Homo sapiens), sequence (P35869 whole entry, looked up): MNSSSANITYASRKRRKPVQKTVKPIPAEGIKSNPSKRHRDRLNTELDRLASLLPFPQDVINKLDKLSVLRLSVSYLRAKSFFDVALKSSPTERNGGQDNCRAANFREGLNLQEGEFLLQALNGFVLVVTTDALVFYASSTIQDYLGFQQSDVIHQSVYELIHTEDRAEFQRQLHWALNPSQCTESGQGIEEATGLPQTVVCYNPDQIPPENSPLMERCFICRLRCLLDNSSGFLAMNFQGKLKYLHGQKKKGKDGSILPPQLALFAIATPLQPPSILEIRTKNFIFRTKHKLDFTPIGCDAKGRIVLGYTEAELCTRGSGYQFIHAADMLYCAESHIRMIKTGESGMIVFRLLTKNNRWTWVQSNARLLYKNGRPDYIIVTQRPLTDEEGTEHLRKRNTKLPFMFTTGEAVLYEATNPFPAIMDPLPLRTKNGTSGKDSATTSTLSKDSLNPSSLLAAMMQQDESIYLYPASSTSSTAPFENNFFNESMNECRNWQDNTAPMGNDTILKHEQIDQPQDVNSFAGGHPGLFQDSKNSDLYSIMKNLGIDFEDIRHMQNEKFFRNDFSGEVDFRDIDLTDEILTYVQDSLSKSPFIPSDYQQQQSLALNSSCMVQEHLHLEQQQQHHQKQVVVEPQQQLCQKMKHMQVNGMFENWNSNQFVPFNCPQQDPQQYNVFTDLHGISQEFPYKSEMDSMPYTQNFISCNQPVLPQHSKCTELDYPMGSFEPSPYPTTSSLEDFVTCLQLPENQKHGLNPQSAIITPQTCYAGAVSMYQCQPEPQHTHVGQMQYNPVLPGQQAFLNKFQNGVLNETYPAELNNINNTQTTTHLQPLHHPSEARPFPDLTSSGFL
Peroxisome proliferator-activated receptor gamma (Homo sapiens), sequence (P37231 whole entry, looked up): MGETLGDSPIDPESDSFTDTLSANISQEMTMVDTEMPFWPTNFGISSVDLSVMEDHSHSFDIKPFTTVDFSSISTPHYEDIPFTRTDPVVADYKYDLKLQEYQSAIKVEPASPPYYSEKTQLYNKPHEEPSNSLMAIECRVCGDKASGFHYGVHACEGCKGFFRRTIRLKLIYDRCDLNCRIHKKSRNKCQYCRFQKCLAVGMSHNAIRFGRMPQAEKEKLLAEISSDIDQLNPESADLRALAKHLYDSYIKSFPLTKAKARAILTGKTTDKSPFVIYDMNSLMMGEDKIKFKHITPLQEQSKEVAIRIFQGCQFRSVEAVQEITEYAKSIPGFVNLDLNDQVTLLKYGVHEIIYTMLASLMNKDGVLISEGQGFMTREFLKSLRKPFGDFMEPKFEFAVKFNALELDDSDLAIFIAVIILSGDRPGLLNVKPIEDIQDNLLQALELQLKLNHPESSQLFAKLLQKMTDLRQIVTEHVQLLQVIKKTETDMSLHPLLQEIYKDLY

Turning to `CCCc1ccc(OC)cc1`, the Potency entry (in experiment [1]; in [3]; in experiment [4]; in [5]; in the experiment with Aromatase (Homo sapiens); in [6]) was “inactive” each time. Besides, the Potency result in experiment [7], in experiment [8], in experiment [9], in experiment [10], in [11] and in experiment [12] was “inactive” each time. Moreover, the Potency result in [13] was “inactive”. Also, the compound was classed as inactive in [2], in experiment [14] and in experiment [15].
With `CC(CC(C#N)(c1ccccc1)C(C)C)N(C)C` (centres undefined), the Potency entry in experiment [10], in [11] and in experiment [13] was “inactive” in each case. The outcome in experiment [14] and in experiment [15] was inactive.
Take `CC(O)CN` (centres undefined): the Potency result (in [1]; in experiment [3]; in experiment [16]; in experiment [4]; in experiment [5]; in the experiment with Aromatase (Homo sapiens)) was “inactive” throughout. Further, the Potency entry in experiment [6], in [8], in experiment [9], in experiment [11] and in experiment [12] was “inactive” throughout. Also, the call in experiment [2] was inactive.
As for `O=C(Nc1ccccc1)c1cc([N+](=O)[O-])ccc1Cl`, the compound was classed as inactive in experiment [17], in experiment [2] and in experiment [14]. In addition, the Potency entry (in experiment [3]; in experiment [5]; in the experiment with Aromatase (Homo sapiens); in experiment [11]; in experiment [13]) was “inactive” in each case. Besides, the Potency is 54.5 µM (active) in [7] and 7.7 µM (active) in experiment [12].
As for `CC(C)(C)c1cc(C=O)cc(C(C)(C)C)c1O`, the Potency entry in [10], in [11] and in experiment [12] was “inactive” in each case. The compound was classed as inactive in experiment [14] and in experiment [15].
In the case of `Nc1ncnc2c1ncn2[C@@H]1O[C@H](CO)[C@@H](O)[C@H]1O`, the Potency entry (in experiment [1]; in experiment [3]; in experiment [16]; in [4]; in experiment [5]; in the experiment with Aromatase (Homo sapiens)) was “inactive” in each case. Further, the Potency entry in [6], in experiment [7], in [8], in experiment [10], in experiment [11] and in experiment [13] was “inactive” each time. For the same compound, the call in [2] and in experiment [15] was inactive.
In the case of `Clc1cc(Cl)c2c(c1)N=C1CCCCCN1C2`, the compound was classed as inactive in experiment [17], in experiment [2], in experiment [14] and in experiment [15]. The Potency entry (in [3]; in [5]; in the experiment with Aromatase (Homo sapiens); in [6]; in experiment [7]; in experiment [8]) was “inactive” in each case. Moreover, the Potency entry in experiment [9], in experiment [11], in experiment [12] and in [13] was “inactive” each time. In addition, the Potency in [16] was 23.7 µM (active).
In the case of `CCCCCCCCCCCCCCCCN`, the compound was classed as inactive in experiment [17], in experiment [2], in experiment [14] and in experiment [15]. Further, the Potency result (in [1]; in [3]; in experiment [16]; in experiment [4]; in experiment [5]; with Aromatase (Homo sapiens)) was “inactive” in each case. For the same compound, the Potency entry in experiment [6], in [7], in experiment [8], in experiment [9], in experiment [12] and in [13] was “inactive” throughout.
On to `O=C(OCCN1CCOCC1)c1cccnc1Nc1cccc(C(F)(F)F)c1`, for which the Potency result in experiment [10], in experiment [11] and in experiment [13] was “inactive” each time. In addition, the Potency in experiment [12] is 26.6 µM (active). Further, the outcome in experiment [14] and in [15] was inactive.
On to `O=C1CCCN1CCO`, for which the result in experiment [17], in [2] and in [14] was inactive. The Potency result (in [1]; in experiment [3]; in experiment [16]; in experiment [4]; in experiment [5]; with Aromatase (Homo sapiens)) was “inactive” in each case. For the same compound, the Potency result in [6], in experiment [7], in [8], in experiment [10], in experiment [11] and in experiment [13] was “inactive” each time.
